Sampled rows, rich in hits. Any-hit rate of the full collection: about 1.9%.
EP2 modulator = EP2 receptor (human) modulation | P43116 | EP2-expressing cells, cAMP HTRF FRET, PGE2 co-stimulation | induction, % at 25 µM | 260,000 compounds, 0.83% hits;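 active means compounds whose cAMP rise, as percent of the full-agonist control response, exceeds 60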;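 further: rat C6 glioma line stably carrying human EP2 under a CMV promoter; the protocol text gives 20 µM as final concentration; 100% = response of wells given 1 µM PGE2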
Calpain2 inh = inhibitors of pig calpain II; 220,000 compounds, 0.37% hits; inhibition, % at 16 µM; purified calpain II, fluorogenic peptide substrate, 30 min; AID 1236;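 active means inhibition above about 50%, limit read from the data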
Furin inh = inhibitors of human furin; P09958; purified furin, fluorogenic substrate cleavage; 220,000 compounds, 0.061% hits; inhibition, % at 20 µM or 30 µM; in the data active means inhibition above about 25%
Target sequence (P09958 108-714 limits assumed): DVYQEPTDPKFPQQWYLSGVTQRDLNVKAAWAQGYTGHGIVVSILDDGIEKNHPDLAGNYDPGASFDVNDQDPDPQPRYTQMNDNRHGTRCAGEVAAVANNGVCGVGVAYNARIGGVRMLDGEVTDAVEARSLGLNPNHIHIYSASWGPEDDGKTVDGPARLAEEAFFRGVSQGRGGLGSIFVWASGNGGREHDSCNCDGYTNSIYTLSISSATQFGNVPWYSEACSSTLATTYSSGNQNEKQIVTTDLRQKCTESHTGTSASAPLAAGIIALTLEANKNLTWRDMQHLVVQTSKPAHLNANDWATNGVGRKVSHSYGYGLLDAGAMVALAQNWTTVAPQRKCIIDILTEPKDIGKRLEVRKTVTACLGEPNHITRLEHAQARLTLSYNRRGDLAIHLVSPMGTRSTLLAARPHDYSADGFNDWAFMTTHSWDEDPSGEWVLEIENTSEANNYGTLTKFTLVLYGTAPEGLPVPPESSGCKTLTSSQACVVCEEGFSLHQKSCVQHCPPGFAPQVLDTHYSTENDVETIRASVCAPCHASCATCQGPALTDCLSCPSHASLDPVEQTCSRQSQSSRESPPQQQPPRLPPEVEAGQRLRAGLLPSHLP
PGE2 EP2 inh = EP2 receptor (human) inhibition; P43116; C6 glioma cells expressing human EP2, cAMP TR-FRET; cells stimulated with saturating PGE2; inhibition, % at 25 µM; 260,000 compounds, 0.52% hits;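 active means percent inhibition above 40 after rounding to a whole number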;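 further: rat C6 glioma host cells with rolipram phosphodiesterase inhibitor present; the protocol text gives 20 µM as final concentration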
HMGR II inh = blocks class II HMG-CoA reductase of Enterococcus faecalis. purified E. faecalis HMGR, NADPH absorbance 340 nm kinetic. inhibition, % at 10 µM. 190,000 compounds, 0.41% hits;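 active means inhibition above a set limit, the median over all tested compounds plus 3 SD, cut at about 9.5% in these data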;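 further: enzyme runs in reverse so mevalonate oxidation gives rising NADPH absorbance; 0% = complete reaction with DMSO and 100% = background rate lacking mevalonate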
EP2 cAMP induct = human EP2 receptor cAMP induction, negative in counter-screens. calls only at 20 µM (by protocol). shares compounds with EP2 modulator. 1,300 compounds, 47% hits. C6 glioma EP2 cells, cAMP HTRF induction; plus low (about EC15) PGE2 agonist;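 active means cAMP induction above 50% in the main assay while under 30% in all four parallel counter assays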;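 further: rat C6 glioma cells stably expressing human EP2 receptor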
* = called active by the depositor; i = inactive; nt = not tested or not shown; + = active, no number; ! = not active in a repeat.

SMILES | EP2 modulator | Calpain2 inh | Furin inh | PGE2 EP2 inh | HMGR II inh | others
O=C(CSc1nnc(-c2cccc(O)c2)o1)Nc1cccc2ccccc12 | -51 | nt | nt | 10 | nt
CC1CC(C)CN(CC(=O)NC(c2ccccc2)c2ccccc2)C1 (stereo not drawn) | 72* | 40 | -19 | 9 | -4 | EP2 cAMP induct=i
Cc1ccc(-c2csc(N(CC3CCCO3)C(=O)c3ccco3)n2)cc1 (stereo not drawn) | 72* | 12 | -11 | 14 | 5 | EP2 cAMP induct=+
CC(=O)Oc1ccc2ccccc2c1C(NC(=O)Cc1ccccc1)c1ccccc1 (stereo not drawn) | 65* | -6 | -15 | 3 | 0 | EP2 cAMP induct=i
COC(=O)c1cccc(NC(=O)CSc2nnnn2-c2ccc(OC)c(OC)c2)c1 | 1 | nt | nt | 6 | nt
COc1ccc2cc(C#N)c(SCC(=O)OC(C)C)nc2c1 | 84* | nt | nt | 15 | nt
C=C(C)Cn1c(C)cc(C)c(S(=O)(=O)c2cccc(C)c2)c1=O | 90* | 35 | -3 | 6 | -7 | EP2 cAMP induct=+
Cc1ccccc1NC(=S)N(Cc1ccco1)C(C)c1cccs1 (stereo not drawn) | 51 | -7 | -16 | 5 | -2 | EP2 cAMP induct=i
S=C1NCCc2ccc(Cl)cc2C1c1ccccc1 (stereo not drawn) | 75* | 11 | -26 | 7 | 17* | EP2 cAMP induct=+
Cc1cc(C)cc(OC2CCCCC2NS(=O)(=O)c2ccccc2)c1 (stereo not drawn) | 65* | 14 | -23 | 8 | 5 | EP2 cAMP induct=+
O=C(Nc1cccc(-c2nnc(-c3ccco3)o2)c1)c1ccccc1 | -33 | 79* | -13 | 17 | -6
O=c1oc2ccc(Cl)cc2cc1-c1nc2c(s1)CCCC2 | -19 | nt | nt | 15 | nt
Cc1cc(Oc2ccccc2F)nc(NCc2ccccc2)n1 | 66* | 20 | -30 | nt | -2 | EP2 cAMP induct=+
CCn1c(=O)n(CC)c2cc(NC(=O)CCN3Cc4ccccc4C3=O)ccc21 | -49 | nt | nt | 9 | nt
CCCCCCn1c(SCC(C)C)nc2c1c(=O)[nH]c(=O)n2C | 67* | -1 | 3 | 9 | -6 | EP2 cAMP induct=i
O/N=C/c1ccc2cccc(O)c2n1 | -5 | -17 | -14 | 6 | nt
O=c1[nH]c2ccc(Br)cc2c(-c2ccccc2)c1N1CCOCC1 | 78* | -83 | -19 | nt | 4 | EP2 cAMP induct=i
Cn1c(=O)c2c(ncn2CCSS(=O)(=O)O)n(C)c1=O | 61* | nt | nt | 6 | nt | EP2 cAMP induct=i
Cc1cc(Cc2cc(Cc3cc(C)cc(C(C)(C)C)c3O)c(C)cc2C)c(O)c(C(C)(C)C)c1 | 19 | nt | nt | 52* | nt
CC(C)=Cc1oc2ccc([N+](=O)[O-])cc2c1N1CC(C)OC(C)C1 (stereo not drawn) | 62* | -23 | -23 | 9 | -2
COc1ccc(C(=O)N2N=C(c3ccccc3)CC2(O)C(F)(F)F)cc1 (stereo not drawn) | 83* | -7 | -31 | 11 | 1 | EP2 cAMP induct=+
CCc1ccccc1N(C(C)=O)c1nc(CCl)cs1 | 42 | 9 | -14 | 8 | -8
Cc1ccc(-c2csc(Nc3ccc(C(=O)O)cc3)[n+]2Cc2ccccc2)cc1 | 76* | -4 | -12 | 4 | -1 | EP2 cAMP induct=+
CCC(Sc1nc(-c2ccccc2)c(C#N)c(=O)[nH]1)C(=O)Nc1cc(C)on1 (stereo not drawn) | 76* | -22 | -5 | 50* | 5 | EP2 cAMP induct=i
Cn1c(=O)c2c(nc(CN3CCN(c4ccccc4)CC3)n2Cc2ccccc2Cl)n(C)c1=O | 58 | -25 | -33 | 6 | -1 | EP2 cAMP induct=i
SMILES | EP2 modulator | Calpain2 inh | Furin inh | PGE2 EP2 inh | HMGR II inh | others
S=c1[nH]nc(-c2cccnc2)o1 | 9 | 9 | -26 | 19 | 0
O=C(NC(=S)Nc1ccccc1)c1ccc(-c2ccccc2)cc1 | -6 | 7 | -9 | 8 | -6
CCC(c1nnnn1C(C)(C)C)N(Cc1ccccc1)Cc1cc2cc(OC)ccc2[nH]c1=O (stereo not drawn) | 68* | nt | nt | 12 | nt
CNC(=O)c1cc2c(=O)n3cc(C)ccc3nc2n(C(C)C)c1=N | 73*! | i | -151 | 14 | -1 | EP2 cAMP induct=i
CCOC(=O)c1oc2ccccc2c1NC(=O)c1cccc(OC)c1OC | 66* | -108 | -24 | 10 | -1 | EP2 cAMP induct=i
O=C(CSc1nc2ccccc2o1)Nc1ccc(N2CCOCC2)c(Cl)c1 | -36 | -5 | -16 | 9 | -3
CC(C(=O)N1CCC[C@H](Cn2nc(-c3cccs3)ccc2=O)C1)c1ccccc1 (stereo partly drawn) | -44 | nt | nt | 7 | nt
CC(C)C(=O)Nc1ccc(-c2nc3ccc(NC(=O)C(C)C)cc3[nH]2)cc1 | -78 | nt | nt | 10 | nt
CCOc1ccc(-n2nc3c(=S)[nH]nc(C)c3c2C)cc1 | 66* | -5 | -17 | 21 | 0 | EP2 cAMP induct=i
Cc1cc(N2CCOCC2)c2ccccc2n1 | -1 | nt | nt | 11 | nt
COCC(=O)N(C)c1nnc(-c2cnc(C)cn2)s1 | 71* | -47 | -18 | 17 | -3 | EP2 cAMP induct=i
CCCCOC(=O)CSc1nc(N)c(C#N)c(-c2ccc(OC)cc2)c1C#N | 41 | -103 | -29 | 15 | 1
CCOC(=O)c1ccccc1NC(=O)CSc1nnnn1C1CCCCC1 | 64*! | 4 | -6 | 3 | 5
CC(C)N(C(=O)Cn1nnc2ccccc21)C(C(=O)NCc1ccco1)c1ccc(Cl)cc1 (stereo not drawn) | -7 | nt | nt | 12 | nt
C1CCN(CC[C@@H]2CCCCN2)CC1 | 19 | nt | nt | 4 | nt
COc1cc(/C=C2\SC(=S)N(Nc3ncc(C(F)(F)F)cc3Cl)C2=O)ccc1O | 66* | -162 | -7 | 7 | -1 | EP2 cAMP induct=i
S=c1[nH]nc(C2CCCCC2)n1Cc1ccccc1 | 58 | -24 | -27 | 10 | 4 | EP2 cAMP induct=i
O=C(CCn1nnc2ccccc21)N1CCC(c2[nH]ncc2-c2ccncc2)CC1 | 12 | nt | nt | nt | nt
CCN(CC)S(=O)(=O)c1c(OC)cc(C)c(Cl)c1C | 66* | 12 | -19 | 8 | -5 | EP2 cAMP induct=i
CCn1c(CNc2ccc(F)cc2)n[nH]c1=S | -10 | nt | nt | 19 | nt
Cc1ccc2c(c1)nnn2C1CCN(C(=O)Nc2ccc(C(C)C)cc2)CC1 | -2 | nt | nt | 9 | nt
O=C(COc1ccccc1)Nc1ccccc1Oc1ccccc1 | 72* | 39 | -10 | 4 | -1 | EP2 cAMP induct=+
Cc1ccc(NN2C(=O)C=C(c3ccccc3)C2=O)cc1 | -93 | -18 | -14 | 48* | -3
COc1ccc2cc3c(N)nn(C(=O)Cc4ccccc4OC)c3nc2c1 | 0 | -47 | 2 | 13 | 0
COc1ccc(CCNc2oc(-c3cccc4ccccc34)nc2P(=O)(OC)OC)cc1OC | -6 | -439 | -118 | 6 | -10
Cc1cc(-c2cn[nH]c2C2CCCN(CC(=O)Nc3ccc4c(c3)OCO4)C2)on1 (stereo not drawn) | -12 | nt | nt | nt | nt
COc1cc2ccccc2cc1C(=O)NC(=S)Nc1cc(C(=O)O)ccc1C | 100* | -4 | -11 | 2 | -2 | EP2 cAMP induct=+
CCc1ccc2[nH]c(=O)c(C(c3nnnn3CC3CCCO3)N3CCCc4ccccc43)cc2c1 (stereo not drawn) | 77*! | -30 | -17 | 3 | -3 | EP2 cAMP induct=+
N[C@@H]1[C@H](C(=O)O)[C@@H]2C=C[C@H]1C2 | 16 | nt | nt | 9 | nt

Screening data: PubChem BioAssay, several laboratories
